# Values without a mark were called inactive. Calls of active or inactive are those of the source. Calls follow the shape of the dose curve; as a rule, active = well fitted curve in the direction sought with a large enough effect; inconclusive = small, poorly fitted or top-dose-only effect, or another doubt; inactive = no such curve, though single readings can be large or run the other way.
# Assay: Dual reporter qHTS for agonist of Pregnane X Receptor (hPXR) against the NCATS DSHEA and TCM libraries: Fluorescence readout (AID 1920058); also: 0% is about no effect
# Conditions: PXR dual reporter cells; series mostly up to 40 µM
# Text: Assay Development and Screening Technology Laboratory (ADST)
# National Center for Advancing Translational Sciences (NCATS), Rockville, MD
# National Institute of Health (NIH), Bethesda, Maryland
# Dietary Supplements and Natural Products have minor oversight of their safety and efficacy. We assembled a collection of Dietary Supplements and Natural Products (DSNP) as well as Traditional Chinese Medicinal (TCM) Plant extracts, which were screened against an in vitro panel of assays, including a liver cytochrome p450 enzyme panel, CAR/PXR signaling pathways, and P-gp transporter assays, to assess their activity. This pipeline facilitated the interrogation of Natural Product-Drug Interaction (NaPDI) through prominent metabolizing pathways. In addition, we compared the activity profiles of the DSNP/TCM substances with those of an approved drug collection. Many of the approved drugs have well-annotated mechanisms of action (MOA) while the MOAs for most of the DSNP and TCM samples remain unknown. Based on the premise that compounds with similar activity profiles tend to share similar targets or MOA, we clustered the library activity profiles to identify overlap with the NCATS Pharmaceutical Collection to predict the MOAs of the DSNP/TCM substances. Overall, we highlight four significant bioactivity profiles (measured by p-values) as examples of this prediction. To assess broad cytotoxicity, we employed screening against a HepG2 cell line. In addition, transporter-mediated drug interactions are utilized in the characterization of DDIs using a P-glycoprotein (P-gp) assays. To profile potential P-gp activity, a differential cell viability was measured against two cell lines: a parental KB-3-1 human cervical adenocarcinoma cell line and the drug-resistant subline KB-8-5-11 that overexpresses P-gp.
# To this end, we profiled both collections for potential CAR and/or PXR activity, employing a previously published 1536-well qHTS assay.
# [1] Lee TD, et al. A High-Throughput Screen of a Library of Therapeutics Identifies Cytotoxic Substrates of P-glycoprotein. Mol Pharmacol. Nov 2019;96(5):629-640. doi:10.1124/mol.119.115964
# For PXR luciferase reporter gene assays, we used hPXR-LucHepG2cells provided by Dr. Taosheng Chen (Department of Chemical Biology and Therapeutics, St. Jude Children's Research Hospital). Cells were cultured in EMEM supplemented with 10% fetal bovine serum, 100U/mL penicillin and 100ug/mL streptomycin, and 500ug/mL of geneticin.
# PROTOCOL TABLE (as described by Inglese J, Shamu CE and Guy RK. 2007)
# SEQUENCE No. (e.g., 1, 2, 3, etc.); PARAMETER (e.g., Cells, Incubation, Reagent, etc.); VALUE; DESCRIPTION.
# 1; Cells; 5 uL; hPXR-LucHepG2; white solid-bottom Greiner plate.
# 2; Incubation; 5h; 37C, 95% humidity, 5% CO2
# 3; Compounds and control; 23 nL; Kalypsis pintool (Wako USA).
# 4; Reagent; 1uL; rifampicin (RIF) in the antagonist mode.
# 6; Reagent; 1 uL; CellTiter-Fluor detection reagent.
# 7; Incubation; 1 hr; 37C, 5% CO2.
# 8; Read; Fluorescence; ViewLux plate reader.
# 9; Reagent; 4 uL; ONE-Glo Luciferase detection reagent.
# 10; Incubation; 30 min; room temperature.
# 11; Read; Luminescence; ViewLux plate reader.
# NOTES (numbers refer to Sequence numbers above)
# 1. Briefly, 5uL of hPXR-LucHepG2 cells in phenol red-free DMEM containing 5% charcoal-stripped FBS, 1 mM sodium pyruvate (Invitrogen), 2 mM L-glutamine (Invitrogen), and 100 U/mL penicillin and 100ug/mL streptomycin were dispensed using a BioRAPTR FRD at 4 x 10^5cells/mL (2000cells/well) in tissue culture-treated 1536-well white assay plates (GreinerBio-One).
# 2. Plates were incubated for 5h at 37C, 95% humidity, and 5% CO2 to allow for cell attachment.
# 3. Compounds (final concentration for most substances ranged from 15.6 nM to 45.9 µM), positive control rifampicin (RIF; final concentration range of 2.8 nM to 92 µM for the agonist mode), and cytotoxicity control tetraoctyl ammonium bromide (final concentration of 92 µM) were transferred (23 nL) via pintool (Wako Automation).
# 4-5. […]
Compound,outcome,activation
CCCCCCCCCCCCCCCCCCCCCC(=O)O,inactive,
CC(C)=CCC[C@](C)(O[C@@H]1O[C@H](CO)[C@@H](O)[C@H](O)[C@H]1O)[C@H]1CC[C@]2(C)[C@@H]1[C@H](O)C[C@@H]1[C@@]3(C)CC[C@H](O[C@@H]4O[C@H](CO)[C@@H](O)[C@H](O)[C@H]4O[C@@H]4O[C@H](CO)[C@@H](O)[C@H](O)[C@H]4O)C(C)(C)[C@@H]3CC[C@]12C,inactive,
COc1ccc(/C=C/c2cc(OC)cc(=O)o2)cc1,inactive,
CCCCCCCC/C=C/CCCCCCCCCC(=O)O,inactive,
CCCCCC/C=C\CCCCCCCC(=O)O,inactive,
CCCCCCCCCCCCCCCCCCCCCCCCCCCCCCO,,1.05% [at 5 µM]
CCCCC/C=C/C/C=C/CCCCCCCC(=O)O,inactive,
CC[C@H](CC[C@@H](C)[C@H]1CCC2C3CCC4C[C@@H](O)CC[C@]4(C)C3CC[C@@]21C)C(C)C (stereo not given in full),inactive,
O=C(OC[C@H]1O[C@@H](OC(=O)c2cc(O)c(O)c(O)c2)[C@H](OC(=O)c2cc(O)c(O)c(O)c2)[C@@H](OC(=O)c2cc(O)c(O)c(O)c2)[C@@H]1O)c1cc(O)c(O)c(O)c1,inactive,
CCCCCC(=O)CC,inactive,
COc1cc(/C=C/c2ccccc2)oc(=O)c1,inactive,
COc1ccccc1/C=C/C=O,inactive,
CCCCCCCCCCCC(=O)O,inactive,
CC1=CCC(=C(C)C)CC1,inactive,
C=C1C[C@@]23CC[C@H]4[C@@](C)(CCC[C@@]4(C)C(=O)O[C@@H]4O[C@H](CO)[C@@H](O)[C@H](O)[C@H]4O)[C@@H]2CC[C@]1(O[C@@H]1O[C@H](CO)[C@@H](O)[C@H](O[C@@H]2O[C@H](CO)[C@@H](O)[C@H](O)[C@H]2O)[C@H]1O[C@@H]1O[C@@H](C)[C@H](O)[C@@H](O)[C@H]1O)C3,inactive,
C=C/C(C)=C/C/C=C(\C)CCC=C(C)C,inactive,
Cc1ncc(COP(=O)(O)O)c(C)c1O,inactive,
CC(C)=CCCC(C)(OC1OC(COC2OC(CO)C(O)C2O)C(O)C(O)C1O)C1CCC2(C)C1C(O)CC1C3(C)CCC(OC4OC(CO)C(O)C(O)C4OC4OC(CO)C(O)C(O)C4O)C(C)(C)C3CCC12C (stereo not given),inactive,
O=C(/C=C/c1ccc(O)c(O)c1)O[C@@H]1C[C@](O)(C(=O)O)C[C@@H](O)[C@H]1O,inactive,
CCCCCCCC/C=C/CCCCCCCC(=O)O,inactive,

Compound,outcome,activation
CC1(C)CC[C@]2(C(=O)O)CC[C@]3(C)C(=CCC4[C@@]5(C)CC[C@H](O)[C@@](C)(CO)C5CC[C@]43C)[C@H]2C1 (stereo not given in full),inactive,
C=C1C[C@]23CC[C@H]4[C@@](C)(CCC[C@@]4(C)C(=O)O)[C@@H]2CC[C@@]1(O[C@@H]1O[C@H](CO)[C@@H](O)[C@H](O)[C@H]1O[C@@H]1O[C@H](CO)[C@@H](O)[C@H](O)[C@H]1O)C3,inactive,
O=c1cc(-c2ccc(O)cc2)oc2cc(O[C@@H]3O[C@H](CO)[C@@H](O)[C@H](O)[C@H]3O[C@@H]3OC[C@](O)(CO)[C@H]3O)cc(O)c12,inactive,
OCC1=C[C@@H](O)[C@@H]2C=CO[C@@H](OC3O[C@H](CO)[C@@H](O)[C@H](O)[C@H]3O)[C@H]12 (stereo not given in full),inactive,
O=c1cc(-c2ccc(O)c(O)c2)oc2cc(O[C@@H]3O[C@@H](CO)[C@@H](O)[C@@H](O)[C@H]3O)cc(O)c12,inactive,
CCCCCCCCCCCCCC(=O)O,inactive,
Oc1cc(O)c2c(c1)O[C@@H](c1cc(O)c(O)c(O)c1)[C@H](O)C2,inactive,
CCCCCCCCC[C@@H](O)CC(=O)CCc1ccc(O)c(OC)c1,inactive,
O=C(/C=C/c1ccc(O)c(O)c1)O[C@@H]1CC(O)(C(=O)O)C[C@@H](OC(=O)/C=C/c2ccc(O)c(O)c2)C1O (stereo not given in full),inactive,
O=C(O[C@@H]1Cc2c(O)cc(O)cc2O[C@@H]1c1ccc(O)c(O)c1)c1cc(O)c(O)c(O)c1,inactive,
C=CCc1ccc(OC)c(OC)c1,inactive,
O=C(O)[C@H]1O[C@@H](Oc2c(-c3ccc(O)c(O)c3)oc3cc(O)cc(O)c3c2=O)[C@H](O)[C@@H](O)[C@@H]1O,inactive,
C=CC(=C)CCC=C(C)C,inactive,
C=C(C)C(CC=C(C)C)CC12CC(CC=C(C)C)C(C)(C)C(CC=C(C)C)(C(=O)/C(=C(\O)c3ccc(O)c(O)c3)C1=O)C2=O (stereo not given),inactive,
CCCCCCCCCC=O,inactive,
O=C(/C=C/c1ccc(O)c(O)c1)O[C@H]1[C@H](O)C[C@](O)(C(=O)O)C[C@H]1OC(=O)/C=C/c1ccc(O)c(O)c1,inactive,
CCCCCCC/C=C/C(=O)CCc1ccc(O)c(OC)c1,inactive,
CC(=O)O[C@H]1[C@H](O[C@H]2CC[C@]34C[C@]35CC[C@]3(C)[C@@H]([C@@]6(C)CC[C@@H](C(C)(C)O)O6)[C@@H](O)C[C@@]3(C)[C@@H]5C[C@H](O[C@@H]3O[C@H](CO)[C@@H](O)[C@H](O)[C@H]3O)[C@H]4C2(C)C)OC[C@@H](O)[C@@H]1O,inactive,
CCCCCCCCC/C=C/C(=O)CCc1ccc(O)c(OC)c1,inactive,
O=C(/C=C/c1ccc(O)c(O)c1)OC1[C@H](O)CC(O)(C(=O)O)C[C@@H]1O (stereo not given in full),inactive,
